Measured values reported in PubChem BioAssay AID1733 (National Center for Advancing Translational Sciences (NCATS), 2009).
Records with an inconclusive call do not appear. Entries that show only a call come without a potency. Activity calls are given as the source filed them. The call rests on the fitted dose curve; in most records, active means well fitted inhibition curve with a large enough effect; inconclusive means small, poorly fitted or top-dose-only effect; inactive means flat fitted curve, though single readings scatter.

target: Luciferin 4-monooxygenase (Photinus pyralis) (UniProt P08659); experiment: Counterscreen Assay for Enhancers of SMN2 Splice Variant Expression: Interaction with Luciferase Reporter; settings: purified firefly luciferase, luminescence, 5 min; series mostly up to 40.3 µM
Sequence (P08659 whole entry, looked up, canonical isoform): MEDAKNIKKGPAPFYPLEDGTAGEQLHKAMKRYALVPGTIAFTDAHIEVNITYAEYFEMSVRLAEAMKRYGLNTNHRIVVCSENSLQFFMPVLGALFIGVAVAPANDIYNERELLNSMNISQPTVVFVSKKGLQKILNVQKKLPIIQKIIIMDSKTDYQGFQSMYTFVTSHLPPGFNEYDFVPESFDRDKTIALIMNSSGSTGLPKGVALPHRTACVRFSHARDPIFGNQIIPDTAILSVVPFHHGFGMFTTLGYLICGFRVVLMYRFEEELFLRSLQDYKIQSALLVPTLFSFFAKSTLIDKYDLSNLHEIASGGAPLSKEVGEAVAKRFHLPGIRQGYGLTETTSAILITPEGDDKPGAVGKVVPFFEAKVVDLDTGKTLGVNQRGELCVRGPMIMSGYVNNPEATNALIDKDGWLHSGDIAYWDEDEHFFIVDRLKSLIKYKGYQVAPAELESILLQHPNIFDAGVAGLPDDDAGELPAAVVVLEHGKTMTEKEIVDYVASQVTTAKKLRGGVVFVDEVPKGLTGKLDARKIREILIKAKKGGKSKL
Text: NIH Chemical Genomics Center [NCGC] NIH Molecular Libraries Probe Production centers Network [MLPCN] MLPCN Grant: R03 MH084179-01 Assay Submitter (PI): Elliot Androphy NCGC Assay Overview: Spinal muscular atrophy (SMA) is caused by insufficient levels of the survival motor neuron protein SMN. The SMN locus on chromosome 5q13 contains two inverted copies of SMN called SMN1 and SMN2 which are 99% identical at the amino acid level. SMN1 is a fully functional protein and SMN2 skips exon 7 90% of the time. Skipping of exon 7 produces non-functional protein product. 10% of the SMN2 protein includes exon 7 and is fully functional. In the SMA disease state, mutations in the SMN1 locus are the cause of the disease state. Because only 10% of SMN2 is of the fully functional form, it is not sufficient to overcome the deficiency produced by the loss of the SMN1 product. A therapy that either increases the amount of SMN2 product made increases the inclusion of exon 7 has been proposed for the treatment of SMA. We have designed an assay to identify small molecules that can increase the amount of functional SMN2 product by appending a luciferase reporter gene after the native SMN2 gene, such that inclusion of exon 7 in the expressed product places the luciferase sequence in frame, thus generating functional luciferase enzyme. One potential source of false positives in the primary screening assay is stabilization of the reporter luciferase via direct binding. This assay attempts to identify such compounds by screening directly for luciferase activity in the absence of the cellular system.
NCGC Assay Protocol Summary: The primary screen utilizes a luciferase reporter gene assay, combining the promoter and splicing based cassettes in tandem with the major portion of the native SMN1 cDNA, and then transfected into HEK293 cells. Compounds that modulate luciferase signal presumably modulate expression of […]. In this assay, we utilize purified firefly luciferase in lieu of a cellular reporter to identify compounds interacting directly with luciferase in the primary screen. Sequence, Parameter, Value, Description (1) Reagent, 2.5 uL, Enzyme in buffer (note A) (2) Compound, 23 nL, From stock solutions (3) Time, 5 minutes, Room temp (4) Reagent#2.5 ul, Luciferase detection reagent (note B) (5) Detector, 1 sec integrate, Luminescent read on Viewlux (note C) Sigma enzyme (1 mg) considered to be MW 61,000 diluted in 357 ul assay buffer to 50 uM stock. A - Enzyme and buffer consists of 50 mM Tris-acetate pH 7.6, 10 mM Mg acetate 0.05% BSA, 0.01% Tween and 5 nM firefly luciferase B - Detection reagent = britelite plus diluted 1:10 in PBS C - Viewlux settings were 1 second integration medium sensitivity Keywords: Spinal muscular atrophy, SMA, SMN2, high throughput screening, MLSMR, MLPCN, NIH Roadmap, qHTS and NCGC

| Compound | Potency | activity change, negative = inhibition |
| --- | --- | --- |
| OC[C@H]1O[C@@H](n2cnc3c(Nc4ccccc4)ncnc32)[C@H](O)[C@H]1O | inactive |  |
| Cc1ccc(-c2csc(NC(=O)C3CCN(S(=O)(=O)c4cccs4)CC3)n2)cc1 | 8.91 µM (active) |  |
| NC(=O)C1(N2CCCCC2)CCN(c2nc(-c3ccccc3)cs2)CC1 | inactive |  |
| Fc1ccc(Oc2nc(-c3ccccc3)nnc2C(F)(F)F)cc1 | 11.2 µM (active) |  |
| Clc1ccc(-c2nnc(-c3ccccc3)nc2-c2c[nH]c3ccccc23)cc1 | inactive |  |
| O=C(Nc1ccc([N+](=O)[O-])cc1Cl)c1cc(Cl)ccc1O | 0.794 µM (active) |  |
| Cc1oncc1C(=O)Nc1ccc(C(F)(F)F)cc1 | 0.891 µM (active) |  |
| O=C(O)c1cccc(COc2ccc(CO)cc2Cl)c1 | 7.08 µM (active) |  |
| O=C(NCCCNCCCNC(=O)c1ccccn1)c1ccccn1 |  | -6.78% [at 48.7 pM] (inactive) |
| OCCCNc1nc(-c2ccc(Cl)cc2)nnc1-c1ccc(Br)cc1 | inactive |  |
| CCOc1c(Cl)cc(C(=O)Nc2ccccc2C(=O)O)cc1Cl | 3.98 µM (active) |  |
| FC(F)C(F)(F)C1=CC(c2cccs2)=NCCN1 |  | -4.71% [at 48.7 pM] (inactive) |
| O=c1[nH]c(=O)n(C2CCCO2)cc1Br (stereo not given) | inactive |  |
| O=c1cc(N2CCN(c3cccc(Cl)c3)CC2)[nH]c(=O)n1C1CCCCC1 |  | -4.08% [at 48.7 pM] (inactive) |
| Cc1ccc(-c2nnc(-c3ccccc3)c(-c3ccccc3)n2)cc1 | inactive |  |
| CC(C)Nc1nc(-c2ccccc2)nnc1-c1ccccc1 | inactive |  |
| CCCc1sc(N2CCCC(C(N)=O)C2)nc1-c1ccccc1 (stereo not given) | inactive |  |
| COCCCN1C(=O)C(=O)/C(=C(/O)c2ccc3c(c2)CC(C)O3)C1c1cccnc1 (stereo not given) |  | 4.07% [at 48.7 pM] (inactive) |
| CCC1=Nc2ccccc2-c2nnc(SC)nc2O1 | inactive |  |
| Cc1nnc(-c2ccccc2)[nH]c1=O | inactive |  |

| Compound | Potency | activity change, negative = inhibition |
| --- | --- | --- |
| Nc1ccccc1-c1nnn(CC(=O)N2CCCc3ccccc32)n1 |  | 2.12% [at 48.7 pM] (inactive) |
| CCCSc1nnc2c(n1)OC(c1sccc1C)Nc1ccccc1-2 (stereo not given) | 14.1 µM (active) |  |
| O=C(Cc1c(F)cccc1Cl)N1CCN(C(=O)c2ccco2)CC1 |  | -0.165% [at 48.7 pM] (inactive) |
| CCCCOC(C)n1cc(F)c(=O)[nH]c1=O (stereo not given) | inactive |  |
| COC(=O)C1=C(C)NC(=O)/C1=C\c1cc(C)n(-c2ccccc2F)c1C |  | 8.15% [at 48.7 pM] (inactive) |
| CCOc1ccc2nc(N3CCC(C(=O)N4CCN(c5ccccn5)CC4)CC3)sc2c1 | inactive |  |
| NC(=O)N1c2ccccc2C=Cc2ccccc21 | inactive |  |
| COc1cccc(NC(=O)CSc2nc3ccccc3nc2N2CCOCC2)c1 | inactive |  |
| O=C(Nc1cccnc1)/C(N=Nc1c(Cl)cccc1Cl)=C(\O)c1ccccc1 |  | -9.05% [at 48.7 pM] (inactive) |
| Brc1ccc(-c2nnc(-c3ccccc3)c(N3CCSCC3)n2)cc1 | 10 µM (active) |  |
| COc1ccc(OC)c(-c2csc(N3CCC(c4ccccc4)CC3)n2)c1 | inactive |  |
| CC1CN(c2nc(-c3ccc(Br)cc3)nnc2-c2ccccc2)CC(C)N1 (stereo not given) | inactive |  |
| COc1c(C)c2c(c(O)c1C/C=C(\C)CCC(=O)O)C(=O)OC2 | inactive |  |
| Cc1[nH]c2ccccc2c1-c1nc(-c2ccc(Cl)cc2)nnc1-c1ccccc1 | inactive |  |
| COc1nc(-c2ccc(Cl)cc2)nnc1C | inactive |  |
| COc1ccc(CNC(=O)c2ccc(C(C)C)cc2)cc1 |  | 39.8% [at 48.7 pM] (inactive) |
| C#CCn1c(S(=O)(=O)Cc2ccccc2Cl)nc(-c2ccccc2)c1-c1ccccc1 |  | 12% [at 48.7 pM] (inactive) |
| FC(F)(F)c1cccc(-c2nnc(-c3ccccc3)c(N3CCOCC3)n2)c1 | inactive |  |
| Cc1ccc(-c2nnc(-c3ccccc3)c(N3CCOCC3)n2)cc1 | inactive |  |
| N#C/C(=C\Nc1ccccc1SC(F)(F)F)c1nc(-c2ccc(Cl)cc2)cs1 |  | 19.5% [at 48.7 pM] (inactive) |
